IL1B secr inh: blocks inflammasome-driven IL-1 beta release | THP-1 LPS/ATP IL-1B secretion, AlphaLISA, 16 h; active compounds read low | activity change, % at 57.5 µM | 360,000 compounds, 4.7% hits | AID 743279; in the data active means activity change below about -50%; inconclusive means mostly about -30% to -49%
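Secreted IL-1B measured by AlphaLISA bead assay after 16 h compound exposure of THP-1 cells; compounds (final up to 57.5 uM) added 1 h before LPS (250 ng/mL) and ATP (1.25 mM) stimulation; lower signal means less secretion.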
DT40 TDP1 CPT: growth inhibition of DT40 Tdp1-/-;hTDP1 cells with camptothecin (screen for TDP1 inhibitors). chicken DT40 Tdp1-/-;hTDP1 cells + 20 nM CPT, ATP luminescence, 48 h. Potency, µM (top dose mostly 46.2 µM), actives largely listed as inhibitors. 420,000 compounds, 12% hits; further: nearly all actives have a fitted effect of over 55% in size
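Chicken DT40 Tdp1-/- cells complemented with human TDP1, 400 cells/well, exposed to compounds plus 20 nM camptothecin for at least 48 h at 37 C; viability read as ATP content by CellTiter-Glo luminescence.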
HepG2 viability: HepG2 cytotoxicity, counter-screen for TGF-b inhibitors | HepG2 CAGA-GFP viability, ATP luminescence, 18 h | Potency, µM (series often up to 46.1 µM), hits mostly cytotoxic | 410,000 compounds, 0.76% hits | AID 588856
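CellTiter-Glo luminescence gave cytotoxicity after 18 hours at 37 degrees C. The cells were HepG2 CAGA-GFP in 1% FBS DMEM, stimulated with 500 pg/mL TGF-beta after compound addition. %Activity was normalised to no-cell wells (complete cell-killing) and DMSO (no toxicity), and curves were fitted and classified.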
TDP1 cell noCPT: qHTS for Inhibitors of human tyrosyl-DNA phosphodiesterase 1 (TDP1): qHTS in cells in absence of CPT; DT40 Tdp1-/- hTDP1 cells, no CPT, ATP luminescence, 48 h; Potency, µM (series often up to 46.2 µM), most hits filed as inhibitors; 420,000 compounds, 15% hits; further: nearly all actives have a fitted effect of over 55% in size
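Luminescent ATP content (CellTiter-Glo) served as the growth readout. Knockout chicken DT40 cells expressing human TDP1 were exposed to compounds without camptothecin for a minimum 48 hr at 37 °C.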
TDP1 inh: inhibitors of human tyrosyl-DNA phosphodiesterase TDP1. recombinant TDP1, AlphaScreen DNA substrate cleavage. 350,000 compounds, 0.28% hits. Potency, µM (series often up to 130 µM), usual class: inhibitors. AID 485290; further: nearly all actives have a fitted effect of over 40% in size
Target sequence (Q9NUW8 whole entry, looked up): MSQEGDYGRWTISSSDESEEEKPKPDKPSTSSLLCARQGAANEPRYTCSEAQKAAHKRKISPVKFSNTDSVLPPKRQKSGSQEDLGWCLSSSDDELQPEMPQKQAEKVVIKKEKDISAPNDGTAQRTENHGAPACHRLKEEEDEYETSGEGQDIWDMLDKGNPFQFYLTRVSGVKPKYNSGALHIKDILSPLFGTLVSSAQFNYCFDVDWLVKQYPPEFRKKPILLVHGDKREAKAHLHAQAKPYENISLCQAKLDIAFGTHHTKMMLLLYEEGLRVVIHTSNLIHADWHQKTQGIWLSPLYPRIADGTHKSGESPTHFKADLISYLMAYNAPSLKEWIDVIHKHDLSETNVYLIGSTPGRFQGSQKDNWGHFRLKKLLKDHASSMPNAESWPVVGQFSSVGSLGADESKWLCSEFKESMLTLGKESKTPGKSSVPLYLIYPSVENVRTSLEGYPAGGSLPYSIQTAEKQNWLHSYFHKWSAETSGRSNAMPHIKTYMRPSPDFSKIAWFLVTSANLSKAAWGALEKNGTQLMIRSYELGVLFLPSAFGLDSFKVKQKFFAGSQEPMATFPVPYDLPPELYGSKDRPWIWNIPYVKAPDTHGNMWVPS
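Tdp1 1 nM final; 15 min RT w/ cpd; substrate 15 nM, 5 min; beads 10 ug/ml, 10 min; AlphaScreen read. Neg ctrl: no enzyme.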
TGFb SMAD3 inh: TGF-b pathway inhibition; 410,000 compounds, 1.2% hits; Potency, µM (doses to about 46.1 µM), hits mostly inhibitors; HepG2 CAGA-GFP TGF-b/SMAD3 reporter, GFP fluorescence, 18 h; TGF-beta stimulated, 500 pg/mL final; further: nearly all actives have a fitted effect of over 65% in size
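Cell-based qHTS in HEPG2 carrying a CAGA-GFP Smad reporter; compounds added before 500 pg/mL final TGF-beta, 18 h incubation at 37 degrees C, GFP fluorescence quantified per cell by imaging cytometry.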
A number is an active result; - = inactive; ? = inconclusive; . = no result given; [ ] = dose if it differs, or a comment. Only some compounds are listed: those with a hit (about 18% of all), similar ones and a draw of the others. Unless noted, the call rests on the fitted dose curve; in most records, active means well fitted curve in the direction sought with a large enough effect; inconclusive means small, poorly fitted or top-dose-only effect, or another doubt; inactive means no such curve, though single readings can be large; an effect the other way counts as inactive or inconclusive.

SMILES | IL1B secr inh | DT40 TDP1 CPT | HepG2 viability | TDP1 cell noCPT | TDP1 inh | TGFb SMAD3 inh
CC(C)(C)OC(=O)CC(S(=O)(=O)c1ccccc1)S(=O)(=O)c1ccccc1 | -51 | 1.3µM | - | 0.92µM | . | ?
FC(F)Oc1ccccc1/C=N/n1cnc2ccccc21 | - | ? | - | 18.4µM | - | -
Cc1ccc(C(=O)NC(C(=O)Nc2cccc(S(N)(=O)=O)c2)C(C)C)cc1 (centres undefined) | - | - | - | - | - | -
NC(=S)N=Nc1c(O)[nH]c2ccccc12 | - | - | - | - | - | -
O=C(CSc1nc(Cc2ccccc2)nc2ccccc12)Nc1nc2c(s1)CCCC2 | - | ? | - | ? | - | -
COc1cc(C(=O)N(C(C)C)C2CCCCC2)cc(OC)c1OC | - | 11.6µM | - | 10.3µM | . | -
O=c1c2c(-c3cccs3)csc2ncn1-c1ccccc1 | - | - | - | ? | - | -
CCOc1cc(CN2CCN(c3ncccn3)CC2)ccc1OC | - | - | - | - | . | -
C=CCN1C(=O)c2ccccc2NC1c1ccc(Br)s1 (centres undefined) | - | - | - | ? | . | -
CCCc1ccc(C(=O)O/N=C(\N)c2ccccn2)cc1 | -58 | ? | - | - | - | -
Cc1ccc2nc(N(CCCN(C)C)C(=O)c3cc(-c4cccs4)nc4ccccc34)sc2c1 | ? | 16µM | 11µM | ? | - | 16µM
COc1ccc(-c2cc(C(=O)NC3CCCC3)c3ccccc3n2)cc1OC | - | ? | - | 15µM | . | -
N#Cc1c(C(F)(F)F)cc(=O)n2c1[nH]c1ccccc12 | -73.6 | 13µM | - | 14.6µM | - | ?
CCc1ccc(NC(=O)CCCn2nc(CC)n3c(cc4occc43)c2=O)cc1 | - | ? | - | - | - | -
O=c1n(Cc2ccc(Cl)cc2)c2ccccc2c2nc(-c3ccccc3)nn12 | . | - | - | ? | - | -
CC1(C)NC(=O)N(CC(=O)N2CCN(S(=O)(=O)c3cc(Cl)ccc3Cl)CC2)C1=O | - | - | - | - | - | -
COCc1nnc(NC(=O)c2ccc(S(=O)(=O)N(C)c3ccccc3)cc2)o1 | - | 16.4µM | - | ? | - | -
CN(C)c1cccc2cccc(N(C)C)c12 | - | - | - | - | - | -
COc1ccc(/C=C2\CCC/C(=C\C=N\N(C)C)C2=O)cc1 | -59 | ? | - | ? | - | -
CCCc1nc2oc3cc(OC)ccc3c(=O)c2c(=O)n1Cc1ccco1 | - | - | - | ? | . | -
COc1ccc(CCN(C)CCCOc2ccc(S(=O)(=O)c3[nH]c4ccccc4c3C(C)C)cc2)cc1OC | . | 13µM | . | 9.4µM | - | .
Cc1ccc(N2C(=O)c3cccc4c(Oc5ccccc5[N+](=O)[O-])ccc(c34)C2=O)c(C)c1 | - | 10µM | - | 6.5µM | - | -
CCN(C(=O)CSc1nc(-c2ccc(C(C)C)cc2)no1)c1cccc(C)c1 | . | 14.6µM | - | ? | - | -
COc1ccc(C=O)cc1C1=CC(=O)C[C@H](c2ccc(Cl)cc2)C1 | - | ? | - | ? | - | ?
Cc1ccc(C(=O)N2CCN(c3ncccn3)CC2)cc1 | - | - | - | - | . | -
SMILES | IL1B secr inh | DT40 TDP1 CPT | HepG2 viability | TDP1 cell noCPT | TDP1 inh | TGFb SMAD3 inh
O=C1CC(N2CCSCC2)C(=O)N1c1cccc(Cl)c1 (centres undefined) | - | - | - | - | - | -
CC(=O)N1C[C@H]2CON(C)[C@H]2C[C@H]1c1cccc(-c2cc(Cl)cc(Cl)c2)c1 | - | ? | - | 23µM | . | -
Cn1c(/C=C/c2ccc(Br)cc2)nc2ccccc2c1=O | - | ? | - | 18µM | . | -
COc1cc(/C=N/NC(=S)Nc2cccc(S(=O)(=O)N(C)C)c2)cc(OC)c1O | - | - | - | ? | - | -
O=[N+]([O-])c1ccc(N/N=C/c2cccc(O)c2)cc1 | -88 | ? | - | 21µM | . | -
COc1ccccc1NC(=O)C1=C(C)Nc2nc(SC)nn2C1c1ccccc1Cl (centres undefined) | . | - | - | ? | - | -
O=C(Nc1ccc2c(c1)OCCO2)C1c2ccccc2OCC(=O)N1CCc1c[nH]c2ccccc12 (centres undefined) | - | - | . | - | . | .
CCOc1ccccc1NC(=O)COc1coc(CN2CCCc3ccccc32)cc1=O | - | ? | - | ? | - | -
O=C(Nc1nc2c(s1)CCCC2)c1cccnc1 | - | ? | - | - | - | -
COc1cc2c(cc1OC)C1CC(=O)C(CC(C)C)CN1CC2 (centres undefined) | - | - | - | - | - | -
Cc1ccc(-c2nnc3c4ccccc4c(C)nn23)cc1S(=O)(=O)N1CCN(CCO)CC1 | ? | ? | - | 18.4µM | - | -
Cc1ccc2[nH]c(O)c(N=NC(=O)CCc3ccccc3)c2c1Br | -87.5 | 16.4µM | - | ? | - | -
COc1cccc(Cn2c(=O)c(-c3ccc(Cl)cc3)nc3cnc(N4CCNCC4)nc32)c1 | . | 5.8µM | . | 5.8µM | . | .
COc1ccc(-c2cc(C#N)nc(Cl)n2)cc1 | . | 4.1µM | - | 4.6µM | . | ?
CCCCNC(=O)CCCn1c(=O)c2ccccc2n(CC(=O)Nc2ccccc2OCC)c1=O | . | - | - | - | - | -
Nc1nc(N)c2[nH]cnc2n1 | - | 6.5µM | - | 8.2µM | . | ?
CC(C)Cn1c(N)c(C(=O)COC(=O)c2ccccc2Cl)c(=O)n(C)c1=O | - | ? | - | ? | - | -
CCOC(=O)N1CCN(c2ncnc3scc(-c4ccc(Cl)cc4)c23)CC1 | - | 18µM | - | ? | . | 16µM
O=C(C1CCCO1)N1N=C(c2ccc(Br)cc2)CC1c1ccco1 (centres undefined) | ? | ? | - | 15µM | - | -
COc1ccccc1OCC(O)Cn1c(=N)n(Cc2ccccc2)c2ccccc21 (centres undefined) | -72.9 | 20.6µM | - | 8.2µM | - | -
Cn1c(-c2cccc(F)c2)nc2c1c(=O)[nH]c(=O)n2Cc1ccccc1 | - | - | - | - | - | -
CS(=O)(=O)c1ccc(C(=O)OCC(=O)N2CCCC2)cc1[N+](=O)[O-] | . | 5.01µM | - | 3.98µM | - | 11.2µM
CC(=O)N1CCN(/[N+]([O-])=N/Oc2ccc([N+](=O)[O-])cc2[N+](=O)[O-])CC1 | . | . | - | . | . | ?
O=C(NCc1ccccc1)C1(C(F)(F)F)C/C(=C\Cc2ccccc2)CCCO1 (centres undefined) | . | . | - | . | - | ?
O=C1CC2(CCCC2)C(=O)N1CN1CCN(S(=O)(=O)c2cc(F)ccc2F)CC1 | - | - | - | - | . | -
Cc1onc(-c2ccccc2Cl)c1C(=O)OCC(=O)c1c(N)n(C)c(=O)n(C)c1=O | - | 7.3µM | - | 7.3µM | - | -

Assay outcomes from PubChem.
